Most compounds without a hit are left out; they make up all but 4.3% or so of the library.
AF4-AF9 inh = inhibitors of AF4 peptide binding to AF9, primary screen, biochemical, AlphaScreen, biotin-AF4 peptide, FLAG-AF9, single point. Protein AF-9 (Homo sapiens), P42568. inhibition, % at 10 µM. actives 0.47% (n = 350,000). AID 651704, 2012;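 active = every replicate reaching a set inhibition limit, whatever the replicate mean, cut at about 25% in these data; inconclusive = mean inhibition reaches that limit but some replicates miss it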
esBAF inh = Bmi1 luciferase reporter increase in mESCs, primary screen, esBAF inhibitor project, mouse ES cells, Bmi1 luciferase knock-in, single point; reporter increase, % at 12.5 µM; 24 h; 100% = twice the neutral-well signal; actives 2% (n = 350,000); in the data active = activation above about 40%; inconclusive = no clear call, values can overlap the other calls;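 also: a rise in the Bmi1 reporter signal indicates esBAF inhibition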
FGF22 binding = binders of human FGF22 protein, primary screen, FGF22 synaptogenesis inhibitor project, biophysical, thermal shift, single point | Fibroblast growth factor 22 (Homo sapiens), Q9HCT0 | recombinant FGF22 thermal shift, SYPRO orange fluorescence; percent of sucrose octasulfate shift, DMSO zero | activity (Tm shift, normalised), % at 9.99 µM | actives 1.5% (n = 340,000);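 active = mean Tm shift, scaled 0 neutral to 100 positive control, at about 1.3% or above, every replicate too, limit read from the data; inconclusive = no clear call, values can overlap the other calls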
Target sequence (Q9HCT0 whole entry, looked up): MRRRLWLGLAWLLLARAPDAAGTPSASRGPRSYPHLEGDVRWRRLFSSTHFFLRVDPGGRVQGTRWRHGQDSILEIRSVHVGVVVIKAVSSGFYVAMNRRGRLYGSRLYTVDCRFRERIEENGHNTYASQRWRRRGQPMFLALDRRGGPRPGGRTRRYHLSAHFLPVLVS
Wnt act = Wnt/beta-catenin pathway activators, primary screen, cell-based, plate reader, single point. Wnt/beta-catenin reporter cell assay, activator. activation, % at 9.35 µM. actives 1.2% (n = 300,000); in the data active = activation above about 30%, passing the limit was not always enough; inconclusive = no clear call, values can overlap the other calls
SMARCA2 act = SMARCA2 (BRM) function activators, primary screen, cell-based, luminescence, high throughput. MG213 cells, MMTV-luciferase reporter, dexamethasone, overnight. activation, % at 9.1 µM. actives 1% (n = 370,000); in the data active = activation above about 7.8%
MITF TRPM1 HTS = activators of MITF-driven TRPM1 promoter reporter, primary screen, cell-based, SK-MEL-5, luciferase, single point; AID 588334, 2011; actives 0.75% (n = 300,000); activation, % at 12.5 µM; SK-MEL-5 TRPM1-promoter luciferase, 24 h; % of positive control, neutral wells = 0;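 active = mean activation of at least 80% with every replicate also reaching 80%; inconclusive = mean reaches 80% but some replicate falls short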
Hits are given with their value; – = inactive; ? = inconclusive; · = no result shown.

SMILES	AF4-AF9 inh	esBAF inh	FGF22 binding	Wnt act	SMARCA2 act	MITF TRPM1 HTS
CCCC1=[N+](CC(C)=O)CCn2c(C)ccc21	–	·	43	–	–	–
COc1ccc(CCNC(=O)c2cc(-c3cccs3)on2)cc1OC	–	–	–	–	·	–
COc1ccc(C2CC(=O)c3cc(OC)ccc3O2)cc1 (stereo unspecified)	–	52.2	–	–	–	–
Nc1cc([N+](=O)[O-])ccc1OCc1ccccc1	–	·	–	48	–	–
COc1ccc(C2CC(c3ccc(Br)cc3)=NN2C(=S)Nc2ccccc2)cc1 (stereo unspecified)	–	44.6	–	–	–	–
COCC(=O)Nc1ccc2c(c1)[C@H]1C[C@H](CC(=O)NCc3ccccc3OC)O[C@H](CO)[C@H]1O2	–	–	–	·	·	·
CCc1ccc(C(=O)COC(=O)c2cccc(N3C(=O)c4c(C)nc5ccccc5c4C3=O)c2)cc1	·	–	·	48	–	–
O=S(=O)(O)c1cc(O)c(N=Nc2ccc(O)cc2O)c2ccccc12	34.2	–	–	–	–	–
CCOC(=O)C(NC(=O)c1ccc(F)cc1)(Nc1sc2c(c1C(N)=O)CCC2)C(F)(F)F (stereo unspecified)	–	·	–	107.6	–	–
O=C(Nc1cccc(NC(=O)c2ccc(Cl)cc2)n1)c1ccc(Cl)cc1	–	–	–	–	–	–
C[C@@H]1CCCCO[C@H](CN(C)S(=O)(=O)c2cn(C)cn2)[C@@H](C)CN([C@@H](C)CO)C(=O)c2cc(NC(=O)Nc3ccc4c(c3)OCO4)ccc2O1	–	–	–	·	·	·
O=C(CN1CCCCC1)Nc1scc2c1c(=O)oc1ccccc12	–	?	–	38	–	·
O=C(CCc1nnc(-c2ccc(-c3ccccc3)cc2)o1)N1CCCCC1	–	·	–	–	–	–
CN1CCN(C(=O)C[C@@H]2C=C[C@@H](NC(=O)Cc3ccccn3)[C@H](CO)O2)CC1	–	–	–	·	·	·
O=C([C@H]1[C@H](CO)[C@H]2Cn3c(ccc(-c4ccccc4F)c3=O)[C@@H]1N2C(=O)C1CCC1)N1CCOCC1	–	–	–	·	·	·
O=C(c1ccc(Cl)cc1)c1cnc(Nc2ccccc2Cl)s1	·	56.8	·	·	–	99.1
Cc1c(C(=O)Nc2cc(F)cc(F)c2)cnn1-c1ccccc1	–	?	–	57	–	121
Fc1ccc(CSc2ncnc3c2ncn3C2CCCCO2)cc1 (stereo unspecified)	–	·	–	–	–	–
O=[N+]([O-])c1cccc(COc2ccc(CN3CCOCC3)cc2)c1	–	–	–	–	–	111.5
COc1ccc(C)c2sc(N(CCN(C)C)C(=O)/C=C/c3cccs3)nc12	–	–	–	–	–	–
O=c1oc2ccccc2cc1-c1csc(NN=C2CCCC2)n1	·	·	·	·	–	–
CCN(CC)c1ccc2cc(-c3nnc(-c4ccncc4)o3)c(=O)oc2c1	·	44.5	·	·	–	–
O=C(Nc1ccc(Cl)cc1F)c1ccccc1Br	·	·	·	49.2	–	–
CCOC(=O)Cc1cnc(NC(=O)CSc2nc(C)cc(C)n2)s1	–	·	44	–	–	–
O=C(NCCC1=CCCCC1)Nc1ccc2nsnc2c1	–	·	43	–	–	–
SMILES	AF4-AF9 inh	esBAF inh	FGF22 binding	Wnt act	SMARCA2 act	MITF TRPM1 HTS
CC(=O)c1cc(C#N)c(SCC(=O)O)nc1C	·	·	·	·	–	–
Cc1noc(C)c1S(=O)(=O)Nc1ccc2c(c1)C(=O)N([C@H](C)CO)C[C@H](C)[C@@H](CN(C)Cc1ccncc1)O2	–	–	–	·	·	·
CCC(Sc1nc(C)cc(C)n1)C(=O)O (stereo unspecified)	–	–	–	–	–	–
CC(C)Oc1ccc(C(=O)Nc2ccc(C(F)(F)F)n(C)c2=O)cc1	–	–	44	–	–	–
CCC(=O)N(C)C[C@H]1Oc2ncc(C#Cc3cccnc3)cc2C(=O)N([C@H](C)CO)C[C@@H]1C	–	–	–	·	·	·
CCCNC(=O)N1CC2(CN(S(=O)(=O)c3ccc(OC)cc3)C2)c2c(n(C)c3cc(OC)ccc23)[C@H]1CO	–	·	–	·	·	·
C[C@@H]1CN([C@H](C)CO)C(=O)c2cc(NC(=O)CCCN(C)C)ccc2O[C@@H](C)CCCCO[C@H]1CN(C)Cc1ccc(C(F)(F)F)cc1	–	–	–	·	·	·
COc1ccccc1C(=O)Nc1ccc2c(c1)C(=O)N(C)C[C@@H](OC)[C@H](C)CN(CC1CC1)[C@@H](C)CO2	–	–	·	·	·	·
CC(=O)Nc1cccc(NC(=S)Nc2cccc(Cl)c2Cl)c1	–	·	–	–	–	–
C[C@@H]1CN([C@@H](C)CO)C(=O)c2cc(Br)cnc2O[C@@H]1CN(C)C(=O)c1ccccc1	–	–	–	·	·	·
COc1ccc(NC(=O)N(C)C[C@@H]2Oc3ccc(NS(=O)(=O)c4c(C)noc4C)cc3C(=O)N([C@H](C)CO)C[C@@H]2C)cc1	–	–	–	·	·	·
Cc1cc(-c2ccccc2)nc(SC(C(=O)O)c2ccccc2)n1 (stereo unspecified)	–	–	43	–	–	–
CN(C)CCCOc1ccc(-c2ccc3nncn3c2)cn1	–	–	–	–	–	·
Fc1ccccc1-c1nc(-c2ccncc2)no1	–	?	–	55.4	–	·
C/C(=C\c1ccc(N)cc1)c1nc2ccccc2[nH]1	–	64	–	–	–	?
Cc1ccc(NC(=O)c2ccc([N+](=O)[O-])cc2)cc1S(=O)(=O)N(C)C	–	49	–	–	–	–
O=C(NC1=NCCS1)c1ccc(Cl)c(S(=O)(=O)N2CCCCC2)c1	·	–	·	–	–	–
O=C(NC(=S)Nc1ccc2[nH]ncc2c1)c1ccccc1	·	66	·	·	–	–
COc1ccc(S(=O)(=O)N(C)C[C@H]2Oc3ccc(NS(=O)(=O)c4ccccc4)cc3CC(=O)N([C@@H](C)CO)C[C@H]2C)cc1	–	–	–	·	·	·
Cc1cc(C(=O)C(C)Sc2cccc[n+]2[O-])c(C)n1-c1ccc(Cl)cc1 (stereo unspecified)	–	62	–	–	–	–
CCOC(=O)c1csc(NC(=O)c2cccs2)n1	–	52.6	–	37.2	–	95.2
C[C@@H]1CN([C@@H](C)CO)C(=O)c2cc(NC(=O)Nc3ccccc3)ccc2O[C@@H](C)CCCCO[C@@H]1CN(C)S(=O)(=O)c1cn(C)cn1	–	–	–	·	·	·
C/C(=N\NC(=O)c1ccccc1)c1ccccc1F	–	–	·	57	–	–
O=C1/C(=C\c2ccc(Br)o2)Cc2ccccc21	·	–	·	41	–	–
Cn1cccc1/C=C1\Cc2ccccc2C1=O	–	53	–	63	–	–
SMILES	AF4-AF9 inh	esBAF inh	FGF22 binding	Wnt act	SMARCA2 act	MITF TRPM1 HTS
COc1ccc(S(=O)(=O)Nc2ccc3c(c2)CC(=O)N([C@@H](C)CO)C[C@H](C)[C@@H](CN(C)C(=O)Nc2ccc4c(c2)OCO4)O3)cc1	–	–	–	·	·	·
CN1CCC(=O)N([C@H](CSc2ccccc2)c2ccccc2)CC1	–	–	–	–	–	–
C[C@H]1CN([C@@H](C)CO)C(=O)Cc2cc(N(C)C)ccc2O[C@H]1CN(C)Cc1ccc(C(F)(F)F)cc1	·	–	–	·	·	·
C[C@@H]1CN([C@H](C)CO)C(=O)c2cc(N(C)C)ccc2O[C@@H]1CN(C)Cc1ccc(Cl)c(Cl)c1	27.9	–	–	·	·	·
Cc1nc2cc(NC(=O)C3COc4ccccc4O3)ccc2s1 (stereo unspecified)	–	–	43	–	–	?
O=C(/C=C1\NCC2c3ccccc3CCN2C1=O)c1ccccc1 (stereo unspecified)	·	48.8	·	·	–	·
C[C@@H]1CN([C@H](C)CO)C(=O)Cc2cc(N(C)C)ccc2O[C@H]1CN(C)Cc1ccc(-c2ccccc2)cc1	36	–	–	·	·	·
